Shown is part of a subset that was picked to be rich in hits.
Giardia kill – Small Molecules that selectively kill Giardia lamblia: qHTS; Giardia lamblia trophozoite viability; activity change, % at 7.66 µM, hits read low; actives 0.15% (n = 340,000); AID 540267, 2011; in the data active = activity change below about -80%; inconclusive = between about -30% and that limit;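 note: parasites exposed to compound for two days anaerobically before the ATP read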
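Media and compound were dispensed first, then trophozoites at 100 cells/well; plates sat 48 hrs at 37 deg C without oxygen before ATP luminescence reagent was added and read after 15-30 min at room temperature.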
a7 integrin act – qHTS for Activators of Integrin-Mediated Alleviation for Muscular Dystrophy | alpha7betagal myoblasts, beta-gal FDG fluorescence, 48 h | Potency, µM (highest dose often 38.3 µM), actives largely listed as activators | actives 0.064% (n = 350,000) | AID 624291, 2012; note: nearly all actives have a fitted effect of over 60% in size
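alpha7betagal+/- myoblasts (passage 13, 250/well) treated 48 h at 37C with compounds at 1:260 dilution of DMSO stock. Lysed, then beta-galactosidase activity read as FDG fluorescence (ex 480/em 540) after 30 min, with pre-read for autofluorescence.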
RORg inh – qHTS for inhibitors of ROR gamma transcriptional activity | Drosophila S2 Gal4-RORgamma UAS-luciferase reporter, 20 h | Potency, µM (doses to about 53.6 µM), actives largely listed as inhibitors | actives 5.4% (n = 310,000); note: nearly all actives have a fitted effect of over 60% in size
Target sequence (P51450 whole entry, looked up, the tested form may be a part): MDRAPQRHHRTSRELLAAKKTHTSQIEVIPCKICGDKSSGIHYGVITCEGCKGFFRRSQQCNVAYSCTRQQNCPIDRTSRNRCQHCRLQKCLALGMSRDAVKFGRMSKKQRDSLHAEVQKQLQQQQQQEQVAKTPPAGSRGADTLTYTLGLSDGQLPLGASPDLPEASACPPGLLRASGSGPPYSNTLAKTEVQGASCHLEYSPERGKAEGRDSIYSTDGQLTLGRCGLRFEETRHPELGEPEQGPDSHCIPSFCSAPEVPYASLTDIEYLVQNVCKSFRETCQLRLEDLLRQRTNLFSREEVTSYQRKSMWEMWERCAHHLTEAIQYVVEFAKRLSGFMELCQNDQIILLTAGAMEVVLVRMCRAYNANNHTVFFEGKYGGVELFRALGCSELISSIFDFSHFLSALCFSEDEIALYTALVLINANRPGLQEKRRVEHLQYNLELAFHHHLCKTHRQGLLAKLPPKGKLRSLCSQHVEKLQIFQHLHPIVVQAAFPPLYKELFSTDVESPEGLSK
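Stably transfected Drosophila Schneider cells are the test system, with ROR gamma fused to Gal4 and luciferase under UAS control; luminescence is read after 20 hr of 700 uM copper sulfate induction at ambient temperature.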
Gal4-VP16 FLuc – VP16 counterscreen qHTS for inhibitors of ROR gamma transcriptional activity. Potency, µM (series often up to 53.6 µM), actives largely listed as inhibitors. Drosophila S2 Gal4-VP16 UAS-luciferase, luminescence, 20 h. actives 3.5% (n = 310,000);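 note: Gal4-VP16 expression switched on by copper sulfate through the metallothionein promoter; nearly all actives have a fitted effect of over 50% in size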
ERG Ets-DNA blk – qHTS for Small Molecule Inhibitors of the ERG Ets/DNA interaction | fluorescence polarization, His-ERG Ets domain / labelled DNA | actives 0.028% (n = 370,000) | Potency, µM (series often up to 76.9 µM), hits mostly inhibitors | Transcriptional regulator ERG (Homo sapiens), P11308; active = well fitted inhibition curve with a large enough effect in the polarisation, with a control signal flat; inconclusive = small, poorly fitted or top-dose-only effect, or effect the other way, or a change in a side signal; inactive = no such curve, though single readings can be large or run the other way; the % refers to the polarisation;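 note: polarization taken with two DNA probes labelled with fluorescein and Texas red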
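His-tagged ERG Ets domain (1 uM in the protein solution; 300mM KCl, 50mM Tris-HCl, 1mM EDTA, 1mM DTT, pH 7.5) received compound, then a probe mix of 5 nM fluorescein-DNA and 100nM Texas-615-DNA. Fluorescence polarization was read for both dyes.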
Each line names hits and unclear results; the compound was inactive in the other large screens. Unless noted, calls come from the whole dose curve; as a rule, active = well fitted curve in the direction sought with a large enough effect; inconclusive = small, poorly fitted or top-dose-only effect, or another doubt; inactive = no such curve, though single readings can be large; an effect the other way counts as inactive or inconclusive.

CCOCCCNC(=S)NCCCNc1nc2c(C)c(C)ccc2cc1C#N	RORg inh 11µM, Gal4-VP16 FLuc inconclusive
Cc1cccc(Nc2nc3c(s2)CCCC3)c1	none (no result: ERG Ets-DNA blk)
CN(CC1CCCO1)S(=O)(=O)c1ccc(C(=O)Nc2nnc(-c3ccccc3)o2)cc1 (centres undefined)	RORg inh 0.63µM, Gal4-VP16 FLuc 0.56µM
Cn1cccc1/C=N/NC(=O)Cc1cccc2ccccc12	RORg inh inconclusive, Gal4-VP16 FLuc 14.1µM
O=C(CN1CCCC1)Nc1sc2c(c1C(=O)Nc1ccc(Br)cc1)CCC2	RORg inh 2µM, Gal4-VP16 FLuc 3.5µM
CC[C@H]1C(c2cccc(Cl)c2)=NN(c2ccccc2)[C@@H]1CO	RORg inh inconclusive, Gal4-VP16 FLuc 32µM (no result: Giardia kill, a7 integrin act, ERG Ets-DNA blk)
CSc1nnc(NC(=O)c2nc(S(=O)(=O)Cc3cccc(C)c3)ncc2Cl)s1	RORg inh inconclusive, Gal4-VP16 FLuc 17.8µM
CCCC(=O)Nc1nnc(-c2ccc(Cl)s2)o1	RORg inh 8.9µM, Gal4-VP16 FLuc inconclusive
COc1ccc(CN(C)Cc2nc3scc(-c4ccccc4)c3c(=O)[nH]2)cc1OC	RORg inh 1.4µM, Gal4-VP16 FLuc 2.5µM
S=C(NCCSCc1ccc(Cl)cc1)Nc1ccccc1	RORg inh 2.5µM, Gal4-VP16 FLuc 11µM
NC(=S)N/N=C/c1ccc(Br)o1	RORg inh 3.5µM, Gal4-VP16 FLuc inconclusive
CC(=O)c1ccc(NC(=O)CSc2cn(CC(=O)N3CCCCC3)c3ccccc23)cc1	none (no result: Giardia kill, a7 integrin act, RORg inh, Gal4-VP16 FLuc)
NC(=S)N/N=C1\CCSc2ccc(Cl)cc21	RORg inh 2µM, Gal4-VP16 FLuc 10µM
Cc1cccc(C2=NN(c3ccccc3)[C@H](CO)[C@H]2c2ccc(Cl)cc2)c1	Gal4-VP16 FLuc 40µM
O=C(CSc1nnc(COc2ccccc2)o1)N1CCOCC1	RORg inh 0.11µM
O=C(/C=C/c1c(F)cccc1Cl)c1ccc(O)cc1	RORg inh inconclusive
CCOC(=O)c1ccc(NC(=O)C(CC)Sc2nnc3c4ccccc4n(C)c3n2)cc1 (centres undefined)	none (no result: Giardia kill, a7 integrin act, RORg inh, Gal4-VP16 FLuc)
CCc1ccc2oc(-c3ccc(OC)cc3)cc(=Nc3cccc(C(=O)O)c3)c2c1	RORg inh inconclusive, Gal4-VP16 FLuc 11µM
O=C(Nc1ccc(Cc2ccncc2)cc1)c1cccc([N+](=O)[O-])c1	Gal4-VP16 FLuc inconclusive
CCCc1cc(C(=O)NNC(=S)Nc2cccc(C)c2)cs1	RORg inh 2.2µM, Gal4-VP16 FLuc inconclusive
C=CCN(C(=O)c1csnn1)C(C(=O)NCc1ccc(F)cc1)c1sccc1C (centres undefined)	none
O=C(c1cccc([N+](=O)[O-])c1)N1CCN(c2ccc(Nc3ccccc3)nn2)CC1	none (no result: Giardia kill, a7 integrin act, RORg inh, Gal4-VP16 FLuc)
C=CCNC(=S)Nc1sc2c(c1C#N)CCCC2	RORg inh 11µM
S=c1[nH]nc(COc2ccc(Cl)cc2)o1	RORg inh 6.3µM, Gal4-VP16 FLuc inconclusive
COc1ccc(C(=O)c2sc3nc(-c4ccccc4)ccc3c2N)cc1	RORg inh inconclusive
Cc1ccc(C(=O)/C=C/Nc2cccc(O)c2)cc1	RORg inh 2.2µM, Gal4-VP16 FLuc 1µM (no result: ERG Ets-DNA blk)
C[C@H](NC(=O)c1nc[nH]c1C(=O)N[C@@H](Cc1ccccc1)C(=O)OC(C)(C)C)C(=O)OCc1ccccc1	RORg inh 7.9µM, Gal4-VP16 FLuc inconclusive
Cc1ccc2oc(Nc3nc(C)c(C)c(C)n3)nc2c1	RORg inh inconclusive
Cc1ccc(C(=O)OCC(=O)c2c[nH]c3ccccc23)cc1	none
C/C(=N\NC(=O)c1ccc(Cl)cc1)c1cccc(NC(=O)C(C)C)c1	RORg inh 11µM
COCCCn1c(=S)[nH]c2sc3c(c2c1=O)CCCC3	RORg inh 0.794µM, Gal4-VP16 FLuc 1µM
CCNC(=S)N/N=C(\C)c1ccc2ccccc2c1OC(F)F	RORg inh 1.26µM, Gal4-VP16 FLuc 7.08µM
N#Cc1c(-c2cccs2)cc(-c2cccs2)[nH]c1=O	none
CCOc1ccc(CNS(=O)(=O)c2ccc3c(c2)CC(C)N3C(C)=O)cc1OC (centres undefined)	none (no result: Giardia kill, a7 integrin act, RORg inh, Gal4-VP16 FLuc)
Cc1cccc(NC(=S)N2CCN(c3ccccc3F)CC2)c1C	RORg inh 8.91µM, Gal4-VP16 FLuc 10µM
NC1=Nc2cccc3cccc1c23	a7 integrin act 7.9µM, RORg inh inconclusive
CCC(=O)c1ccc(OCC(O)Cn2c(C)nc3ccccc32)cc1 (centres undefined)	RORg inh inconclusive, Gal4-VP16 FLuc 7.94µM
O=C(/C=C\c1ccco1)Nc1nc(-c2ccccc2)cs1	RORg inh inconclusive (no result: ERG Ets-DNA blk)
CCCCN(CC)S(=O)(=O)c1ccc(C(=O)Nc2nnc(COC)o2)cc1	RORg inh 1.3µM, Gal4-VP16 FLuc 3.2µM
CNC(=S)NCc1ccc(OC)cc1	none
NC(=S)N/N=C/c1ccc(C23CC4CC(CC(C4)C2)C3)cc1	RORg inh 0.45µM, Gal4-VP16 FLuc 2.8µM
CCOC(=O)c1c(C)[nH]c(C)c1C(=O)COC(=O)Cc1n[nH]c(=O)c2ccccc12	none (no result: RORg inh, Gal4-VP16 FLuc)
CCOc1ccc(CNC(=O)CCC(=O)N2CC3CCCN3c3ccccc32)cc1 (centres undefined)	none (no result: Giardia kill, a7 integrin act, RORg inh, Gal4-VP16 FLuc)
Cc1onc(-c2ccccc2Cl)c1C(=O)Nc1nnc(-c2ccc(Br)cc2)s1	RORg inh 10µM, Gal4-VP16 FLuc 22µM
CCCC(=O)NC(c1cccs1)c1cc([N+](=O)[O-])c2cccnc2c1O (centres undefined)	RORg inh 5.6µM, Gal4-VP16 FLuc 4µM
Brc1ccc(-c2csc(N3CCOCC3)n2)cc1	a7 integrin act inconclusive
O=C1c2c(O)cc(O)cc2OC(c2ccc(O)c(O)c2)C1O (centres undefined)	none (no result: Giardia kill, a7 integrin act, ERG Ets-DNA blk)
O=C(N/N=C/C1CC=CCC1)c1cc(Br)ccc1O (centres undefined)	RORg inh inconclusive, Gal4-VP16 FLuc inconclusive
Cc1ccc(-c2noc(-c3cc4ccccc4oc3=O)n2)cc1	none
COc1ccc(-c2cc(C(=O)NCc3ccc(F)cc3)c3c(-c4ccc(F)cc4)[nH]nc3n2)cc1OC	none (no result: Giardia kill, a7 integrin act, RORg inh, Gal4-VP16 FLuc)
[O-][n+]1ccccc1SSc1cccc[n+]1[O-]	RORg inh 0.35µM, Gal4-VP16 FLuc 0.89µM (no result: Giardia kill, a7 integrin act, ERG Ets-DNA blk)
C=CCN=c1scc(-c2ccc(F)cc2)n1/N=C/c1ccccn1	RORg inh 8.91µM, Gal4-VP16 FLuc 11.2µM
Cc1ccc2c(c1)-c1nc(-c3ccc4c(c3)NC(=O)CO4)cc(-c3ccc(Cl)cc3)c1CO2	none (no result: Giardia kill, a7 integrin act, RORg inh, Gal4-VP16 FLuc)
CCOC(=O)c1ccccc1OCc1cc(C2Nc3ccccc3C(=O)N2c2cccc3ccccc23)ccc1OC (centres undefined)	none (no result: a7 integrin act, RORg inh, Gal4-VP16 FLuc, ERG Ets-DNA blk)
O=c1c(O)c(-c2cccc(O)c2)oc2ccccc12	RORg inh inconclusive (no result: Giardia kill, a7 integrin act, ERG Ets-DNA blk)
CC(C)C[C@@H](NC(=O)[C@@H](O)[C@H](N)Cc1ccccc1)C(=O)O	none (no result: Giardia kill, a7 integrin act, ERG Ets-DNA blk)
COc1cccc(/C=N/NC(=O)c2cc3c(OC)ccc(OC)c3[nH]2)c1O	RORg inh 1.6µM, Gal4-VP16 FLuc 2.8µM
COC(=O)C1=C(C)NC(C)=C(C(=O)OCCNCc2ccccc2)C1c1cccc([N+](=O)[O-])c1 (centres undefined)	none (no result: Giardia kill, a7 integrin act, ERG Ets-DNA blk)
COc1cc(OC)cc(-c2nnc(NC(=O)Cc3ccc(F)cc3)o2)c1	RORg inh 0.71µM, Gal4-VP16 FLuc 0.63µM
CC1CCCN(c2ncnc3c2cnn3-c2ccccc2)C1 (centres undefined)	Giardia kill inconclusive, RORg inh inconclusive, Gal4-VP16 FLuc 5µM
